Source: PubChem BioAssay (Tox21)
Inconclusive results are not listed. Active and inactive are the calls of the source. Unless noted, calls come from the whole dose curve; as a rule, active = well fitted curve in the direction sought with a large enough effect in the repeat runs; inconclusive = weak or mixed curves; inactive = no such curve, though single readings can be large; an effect the other way counts as inactive or inconclusive.

Experiments:
[1] = qHTS RealTime-Glo MT Cell Viability Assay in HEK293 cells - 8 hour (AID 1224887); note: top concentration of the series differs between compounds; nearly all actives have a fitted effect of over 50% in size
Summary of the method: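 Luminescence readout at each listed time point; HEK293, 600 cells/well, RealTime-Glo MT reagent added with cells; compounds pinned (23 nL in DMSO) after 5 h at 37 C; continuous culture at 37 C.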

[2] = A CellTox Green Cytotoxicity Assay to monitor cytotoxicity in HEK293 cells - 16 hour (AID 1224888); note: nearly all actives have a fitted effect of over 35% in size
Summary of the method: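 Read-out: fluorescence of a cell-impermeant cyanine dye staining DNA of dead cells, proportional to cytotoxicity. HEK293, 600 cells/well with reagent, compound (23 nL DMSO) added after 5 h; reads at 0, 8, 16, 24, 32, 40 h.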

[3] = qHTS RealTime-Glo MT Cell Viability Assay in HepG2 cells - 0 hour (AID 1224889); note: nearly all actives have a fitted effect of over 50% in size
Summary of the method: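 HepG2 suspension premixed with RealTime-Glo reagents is plated at 600 cells per well and left 5 h at 37 C/5% CO2. Compounds in DMSO then go in, and bioluminescence reflecting viable cell number is recorded over 40 h.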

[4] = qHTS assay to identify small molecule antagonists of the estrogen receptor alpha (ER-alpha) signaling pathway using the BG1 cell line in the presence of 0.1 nM 17-beta-estradiol - cell viability counter screen (AID 1259241); note: nearly all actives have a fitted effect of over 40% in size
Summary of the method: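 Viability in VM7Luc4E2 cells after 22 hr compound exposure under 0.1 nM 17beta-estradiol stimulation, by CellTiter-Fluor.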

[5] = qHTS assay to identify small molecule antagonists of the androgen receptor (AR) signaling pathway using the MDA cell line in the presence of 0.5 nM R1881 - cell viability counter screen (AID 1259242); note: nearly all actives have a fitted effect of over 45% in size
Summary of the method: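 Live-cell protease fluorescence, CellTiter-Fluor, 30 min at 37C. Cells: MDA-kb2, 3,000/well, preincubated 5 hr. Compounds plus 0.5 nM R1881 final, 16 hr, 37C, 0% CO2.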

[6] = molecular target: Estrogen receptor (Homo sapiens) (UniProt P03372); experiment: qHTS assay to identify small molecule antagonists of the estrogen receptor alpha (ER-alpha) signaling pathway using the BG1 cell line in the presence of 0.1 nM 17-beta-estradiol (AID 1259244); note: nearly all actives have a fitted effect of over 50% in size
Estrogen receptor (Homo sapiens), sequence (P03372 whole entry, looked up): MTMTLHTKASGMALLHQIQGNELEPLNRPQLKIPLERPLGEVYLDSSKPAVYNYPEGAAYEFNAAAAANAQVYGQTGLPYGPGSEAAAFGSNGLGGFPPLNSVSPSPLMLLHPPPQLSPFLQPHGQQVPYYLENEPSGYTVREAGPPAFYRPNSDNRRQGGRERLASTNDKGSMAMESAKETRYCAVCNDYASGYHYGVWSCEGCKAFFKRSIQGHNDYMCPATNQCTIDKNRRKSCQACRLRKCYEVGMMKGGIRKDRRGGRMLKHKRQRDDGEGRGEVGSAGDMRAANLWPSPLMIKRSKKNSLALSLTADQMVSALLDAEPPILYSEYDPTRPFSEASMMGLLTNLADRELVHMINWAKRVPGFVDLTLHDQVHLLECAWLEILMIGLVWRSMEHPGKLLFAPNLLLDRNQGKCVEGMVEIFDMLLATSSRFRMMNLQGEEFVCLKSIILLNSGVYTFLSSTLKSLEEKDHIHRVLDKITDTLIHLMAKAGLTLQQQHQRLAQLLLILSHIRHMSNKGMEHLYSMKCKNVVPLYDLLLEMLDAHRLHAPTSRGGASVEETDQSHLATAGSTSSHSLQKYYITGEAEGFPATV
Summary of the method: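 Luminescence after ONE-Glo (30 min, room temperature) measured ERE-luciferase activity in VM7Luc4E2 cells treated 22 h with compound and 0.1 nM final 17beta-estradiol as stimulator.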

[7] = qHTS assay to identify small molecule HDAC inhibitors (AID 1259364);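 note: wild-type HCT-116 cells with endogenous class I/II HDAC activity; top concentration of the series differs between compounds; nearly all actives have a fitted effect of over 45% in size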
Summary of the method: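 HCT-116 (wild type), 1,500 cells/well, overnight; compound 2 hr 37C 5% CO2; HDAC-Glo I/II reagent 30 min RT; luminescence readout.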

[8] = qHTS assay to identify small molecule HDAC inhibitors - cell viability counter screen (AID 1259365); note: series mostly up to about 92 µM; nearly all actives have a fitted effect of over 50% in size
Summary of the method: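 Cytotoxicity was gauged in wild-type HCT-116 cells after a brief 2hr treatment with DMSO-dissolved compounds at 37C and 5% CO2, using CellTiter-Glo luminescence developed for 30min at room temperature.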

[9] = qHTS assay to identify small molecule agonists of the sonic hedgehog signaling (Shh) pathway - cell viability counter screen (AID 1259366); note: nearly all actives have a fitted effect of over 50% in size
Summary of the method: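 Stable Gli1-Luc NIH/3T3 clone, 2,000 cells/well. Compound exposure 24hr at 37C. Read-out: CellTiter-Fluor fluorescence.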

[10] = qHTS assay to identify small molecule antagonists of the sonic hedgehog signaling (Shh) pathway - cell viability counter screen (AID 1259367); note: nearly all actives have a fitted effect of over 55% in size
Summary of the method: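 Cytotoxicity was assessed in parallel with Shh reporter activity by measuring live-cell protease fluorescence (CellTiter-Fluor) in NIH/3T3 cells stably carrying Gli1-Luc, treated with compound under conditioned medium stimulation for 23 hr plus 1 hr reagent incubation.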

[11] = qHTS assay to identify small molecule agonists of the sonic hedgehog signaling (Shh) pathway (AID 1259368; calls by dose curve;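 note: NIH/3T3-derived 3T3Gli1-Luc cells carrying a stable Gli1-driven firefly luciferase reporter; series mostly up to about 92 µM; nearly all actives have a fitted effect of over 15% in size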)
Summary of the method: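 Read-out: firefly luciferase luminescence from a Gli1 response element reporter stably integrated in NIH/3T3-derived 3T3Gli1-Luc cells, measured 30 min at room temperature after reagent addition. Compound exposure lasted 24 hr at 37 C, 5% CO2.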

[12] = molecular target: Estrogen receptor beta (Homo sapiens) (UniProt Q92731); experiment: qHTS assay to identify small molecule agonists of the estrogen receptor beta (ER-beta) signaling pathway (AID 1259377; active = well fitted activation curve with a large enough effect in the signal ratio in the repeat runs, not every such curve was filed as active; the % refers to the signal ratio)
Estrogen receptor beta (Homo sapiens), sequence (Q92731 whole entry, looked up): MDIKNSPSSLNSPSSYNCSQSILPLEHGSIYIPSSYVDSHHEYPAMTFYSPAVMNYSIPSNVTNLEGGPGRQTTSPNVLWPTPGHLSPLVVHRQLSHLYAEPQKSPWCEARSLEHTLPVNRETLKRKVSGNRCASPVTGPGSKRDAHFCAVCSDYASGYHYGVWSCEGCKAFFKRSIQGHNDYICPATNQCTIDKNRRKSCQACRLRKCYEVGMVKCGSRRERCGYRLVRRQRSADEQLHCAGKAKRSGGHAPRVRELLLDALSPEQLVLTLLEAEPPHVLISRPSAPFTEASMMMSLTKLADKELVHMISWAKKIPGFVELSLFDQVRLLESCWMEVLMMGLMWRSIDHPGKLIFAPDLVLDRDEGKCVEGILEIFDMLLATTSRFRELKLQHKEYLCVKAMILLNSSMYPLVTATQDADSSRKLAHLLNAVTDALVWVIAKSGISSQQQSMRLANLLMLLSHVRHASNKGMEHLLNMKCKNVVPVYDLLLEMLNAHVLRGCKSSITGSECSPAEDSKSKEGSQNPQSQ
Summary of the method: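 Measured by fluorescence intensity from a B/G FRET beta-lactamase substrate (2 h, room temperature) in ER-beta-UAS-bla HEK293T cells treated with DMSO-dissolved compounds for 16 hr at 37C and 5% CO2.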

[13] = molecular target: Estrogen receptor beta (Homo sapiens) (UniProt Q92731); experiment: qHTS assay to identify small molecule antagonists of the estrogen receptor beta (ER-beta) signaling pathway (AID 1259378; active = well fitted inhibition curve with a large enough effect in the signal ratio in the repeat runs, not every such curve was filed as active; the % refers to the signal ratio)
Summary of the method: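 ER-beta-UAS-bla HEK293T (GripTite) cells in 2% charcoal-stripped FBS medium were preincubated 6 hr at 37C, dosed with compound, then stimulated with 1 nM E2 (final) for 16 hr; beta-lactamase reporter read by B/G FRET fluorescence after 2 hr substrate loading.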

[14] = qHTS assay to identify small molecule agonists of the androgen receptor (AR) signaling pathway in the presence of an antagonist - cell viability counter screen (AID 1259379);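 note: MDA-kb2 human breast cancer cells carrying an MMTV luciferase reporter; series mostly up to about 92 µM; nearly all actives have a fitted effect of over 25% in size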
Summary of the method: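 Viability counter screen: CellTiter-Fluor fluorescence, measured in the same wells as the luciferase read-out. MDA-kb2 cells, 3,000/well, with nilutamide at 3.0uM final and compounds at 15 concentrations, 16 hr at 37C, 0% CO2.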

[15] = qHTS assay to identify small molecule agonists of the estrogen receptor beta (ER-beta) signaling pathway - cell viability counter screen (AID 1259380); note: nearly all actives have a fitted effect of over 30% in size
Summary of the method: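 Luminescence read-out (CellTiter-Glo, 30 min, room temp) taken in the same wells as the beta-lactamase reporter assay; ER-beta-UAS-bla HEK293T cells exposed to DMSO-dissolved compounds for 16 hr at 37C in 2% charcoal-stripped FBS medium.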

[16] = A CellTox Green Cytotoxicity Assay to monitor cytotoxicity in HepG2 cells - 8 hour (AID 1224890); note: nearly all actives have a fitted effect of over 45% in size
Summary of the method: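 HepG2, 600 cells/well premixed w/ CellTox Green; 5 h settle, 37 C/5% CO2; pintool cpd add (DMSO); 37 C, 40 h; fluorescence read at 0, 8, 16, 24, 32, 40 h.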

[17] = qHTS assay to identify small molecule phospholipidosis (PLD) inducers (AID 1259344; active = well fitted curve in the direction sought with a large enough effect; an effect the other way counts as inactive or inconclusive)
Summary of the method: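 Cells (HepG2, 900 per well) attach for 4 h, receive LipidTOX Red and compound together, incubate 24 h at 37 C, are fixed 30 min with paraformaldehyde/Hoechst, then imaged at one site per well.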

[18] = qHTS assay to identify small molecule antagonists of the sonic hedgehog signaling (Shh) pathway (AID 1259369; calls by dose curve; note: nearly all actives have a fitted effect of over 45% in size)
Summary of the method: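 Luminescence readout: firefly Luc under Gli1 response element in 3T3Gli1-Luc cells (NIH/3T3 clone). Antagonist mode, stimulation by conditioned medium; compound exposure 24hr at 37 C, 5% CO2.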
% is set by controls: 0 for no effect and ±100 for the full control effect.

CCCSSCCC
inactive: Potency [1] | Potency [2] | Potency [3] | outcome [4] | outcome [5] | outcome [6] | Potency [7] | outcome [8] | outcome [9] | outcome [10] | outcome [11] | Potency [12] | Potency [13] | outcome [14] | outcome [15]

O=C1c2ccccc2C(=O)c2cc(Cl)ccc21
inactive: activity change, negative = cytotoxicity [1] 6.4% [at 6.97 µM] | activity change [2] -0.237% [at 6.97 µM, active compounds read high] | cytotoxicity increase [16] -0.731% [at 6.97 µM] | activity change, negative = cytotoxicity [4] 1.79% [at 8.39 µM] | viability change, negative = cytotoxic [5] 2.58% [at 8.39 µM] | activity change, negative = inhibition [6] 6.71% [at 8.39 µM] | activity change, negative = inhibition [7] -13.5% [at 8.39 µM] | activity change, negative = cytotoxicity [8] 6.08% [at 8.39 µM] | viability change, negative = cytotoxic [9] 3.28% [at 8.39 µM] | viability change, negative = cytotoxic [10] 1.09% [at 8.39 µM] | activity change [11] 1.3% [at 8.39 µM] | activation [12] 7.82% [at 8.39 µM] | activity, negative = inhibition [13] 3.18% [at 8.39 µM] | activity change, negative = cytotoxicity [14] 0.449% [at 8.39 µM] | activity change, negative = cytotoxicity [15] 1.14% [at 8.39 µM]

C=CC(=O)CCCCC
inactive: Potency [1] | Potency [2] | Potency [3] | outcome [4] | outcome [5] | Potency [7] | outcome [8] | outcome [9] | outcome [10] | outcome [11] | outcome [14] | outcome [15]

C[C@]12CCC(=O)C=C1CC[C@H]1[C@@H]3CC[C@](O)(C(=O)CO)[C@@]3(C)C[C@H](O)[C@@]12F
inactive: Potency [1] | Potency [2] | Potency [16] | outcome [4] | outcome [5] | outcome [6] | outcome [17] | Potency [7] | outcome [8] | outcome [9] | outcome [11] | Potency [18] | Potency [12] | Potency [13] | outcome [14] | outcome [15]

C[C@@H](O)C(=O)O
inactive: Potency [1] | Potency [2] | Potency [3] | outcome [4] | outcome [5] | outcome [6] | Potency [7] | outcome [8] | outcome [9] | outcome [10] | outcome [11] | Potency [18] | outcome [14] | outcome [15]

CC1CCc2c(N3CCC(O)CC3)c(F)cc3c(=O)c(C(=O)O)cn1c23 (stereo unspecified)
inactive: Potency [1] | Potency [2] | Potency [16] | outcome [4] | outcome [5] | outcome [6] | outcome [17] | Potency [7] | outcome [8] | outcome [9] | outcome [11] | Potency [18] | outcome [14] | outcome [15]

CC1(C)CC(OC(=O)CCCCCCCCC(=O)OC2CC(C)(C)NC(C)(C)C2)CC(C)(C)N1
inactive: activity change, negative = cytotoxicity [1] 1.91% [at 15.8 µM] | activity change [2] -6.19% [at 15.8 µM, active compounds read high] | activity change, negative = cytotoxicity [3] 5.75% [at 15.8 µM] | activity change, negative = cytotoxicity [4] -0.502% [at 19 µM] | viability change, negative = cytotoxic [5] 0.781% [at 19 µM] | activity change, negative = inhibition [6] -2.8% [at 19 µM] | activity change, negative = inhibition [7] 6.2% [at 19 µM] | activity change, negative = cytotoxicity [8] -7.5% [at 19 µM] | viability change, negative = cytotoxic [9] -15.1% [at 19 µM] | viability change, negative = cytotoxic [10] -5.84% [at 19 µM] | activity change [11] 0.253% [at 18.9 µM] | activity change, negative = inhibition [18] -29.1% [at 19 µM] | activation [12] -4.04% [at 19 µM] | activity, negative = inhibition [13] -12.7% [at 19 µM]

O=C1OCCO1
inactive: Potency [1] | Potency [2] | Potency [16] | outcome [4] | outcome [5] | outcome [6] | Potency [7] | outcome [8] | outcome [11] | outcome [14] | outcome [15]
